Results on 12 compounds are retold here after PubChem BioAssay (NCI).

Assay in all cases: NCI-60 one-dose screen, 48 h (100 = growth as untreated, 0 = no growth, -100 = all killed)
What all share (details): 10 µM unless noted

The test system of assay [1] is NCI-H23 lung.
In assay [2] the test system is NCI-H322M lung.
The subject of assay [3] is HOP-62 NSCLC.
Assay [4] relates to NCI-H460 lung.
Assay [5] relates to HOP-92 NSCLC.
Assay [6] has as its system NCI-H522 lung.
For assay [7], the system named is A549/ATCC NSCLC.
For assay [8], the system named is 786-0 renal.
For assay [9], the system named is COLO 205 colon.
In assay [10] the test system is DU-145 prostate.
Assay [11] relates to K-562 leukemia.
For assay [12], the system named is MALME-3M melanoma.
For assay [13], the system named is MDA-MB-231 breast.
Assay [14] concerns RXF 393 renal.
Assay [15] deals with SF-268 CNS.
Assay [16] relates to SF-295 CNS.
Assay [17] deals with SF-539 CNS.
Assay [18] relates to UACC-257 melanoma.
The subject of assay [19] is M14 melanoma.

This is part of a sample that, as a whole, favours compounds with a hit. Of some 83,000 tested, about 20% had one in any assay.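 A percent growth of 40 corresponds to 60% growth inhibition; 0 means no net growth; -100 means all cells died. Active threshold: below 10.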 Unmarked numbers belong to inactive results. Calls of active or inactive are those of the source.

With `Cn1c(Nc2ccc(C(F)(F)F)cc2)nc2cc(Oc3ccnc(-c4ncc(C(F)(F)F)[nH]4)c3)ccc21`, the growth in assay [1] is 48.8%; in assay [2] it was 30.8%; in assay [3], 60%; in assay [4] it was 59.2%; in assay [5] it was 67%; in assay [6], 40.5%. Also, the growth in assay [7] is 40.1%; in assay [8] it was 89.4%; in assay [9] it was 22.9%; in assay [10], 60.4%; in assay [11], 61.8%; in assay [12], -11.7% (active). In addition, the growth in assay [13] was 51.7%; in [14] it was 7.28% (active); in assay [15], 46.1%; in [16] it was 54.1%; in [17], 21.2%; in assay [18], 11.9%. For the same compound, the growth in [19] is 15.7%.
As for `C=CC[n+]1c(/C=C2\Sc3ccccc3N2C)sc(-c2ccccc2)c1-c1ccccc1`, the growth in [1] is 0.426% (active); in assay [2], 24.2%; in assay [3], 17.8%; in assay [4], 8.83% (active); in assay [5], -12.5% (active); in [6], -7.57% (active). Further, the growth in assay [7] is 14.2%; in assay [8], 16.8%; in [9], -30.2% (active); in [10], 23.4%; in [11] it was 7.28% (active); in assay [12], 4.72% (active). Besides, the growth in [13] was 31.4%; in [15], 32.9%; in [16], -17.1% (active); in assay [17], 20.3%; in assay [19], 19.7%.
`Clc1ccc(/C=C/c2cc(N3CCOCC3)c3cc(Cl)c(Cl)cc3n2)cc1`: the growth is 100% in assay [1]; 94.3% in assay [2]; 122% in assay [3]; 95% in assay [4]; 96.6% in [5]; -43.7% (active) in [6]. The growth was 79.9% in assay [7]; -11% (active) in assay [8]; 98.1% in [9]; 60.2% in assay [10]; 86.3% in assay [11]; 56% in [12]. Moreover, the growth was 59.3% in assay [13]; 81.1% in assay [14]; 58% in [15]; 95.9% in [16]; 62.3% in assay [17]; 98.5% in assay [19].
Turning to `O=C(Cn1cncn1)Nc1ccc(-c2nc3ccccc3s2)cc1`, the growth in assay [1] is 87.5%; in [2] it was 101%; in assay [3], 102%; in [4], 97%; in assay [5], 93.5%; in assay [6], 87.5%. Also, the growth was 88.1% in assay [7]; 95.6% in [8]; 107% in assay [9]; 94.5% in assay [10]; 85.8% in [11]; 100% in assay [12]. Moreover, the growth in assay [13] was 96.5%; in assay [14], 125%; in [15], 97.1%; in assay [16], 91.9%; in [17], 108%; in assay [18], 102%. In addition, the growth in [19] is 111%.
As for `NC1(c2ccc(-c3nc4ccn5c(=O)[nH]nc5c4cc3-c3ccccc3)cc2)CCC1`, the growth in assay [1] is 73.5%; in assay [2], 59.2%; in assay [3], 50.3%; in [4] it was 23.6%; in [5], 23.2%; in assay [6], 5.02% (active). For the same compound, the growth was 32.8% in [7]; 9.74% (active) in assay [8]; -19.8% (active) in [9]; 60.9% in [10]; -16.8% (active) in [11]; -70.8% (active) in [12]. Further, the growth in assay [13] is 37.4%; in assay [14], -21.7% (active); in [15] it was 52.3%; in [16] it was -65.5% (active); in assay [17], -80.9% (active); in [18] it was -67.6% (active). Moreover, the growth in assay [19] was -66.5% (active).
Take `COc1cc(NCCCN)c2ncccc2c1`: the growth was 70.8% in assay [1]; 82.9% in assay [2]; 79.4% in assay [3]; 74% in [4]; 50.7% in assay [5]; 84% in assay [6]. The growth is 95.9% in [7]; 95.7% in assay [8]; 91.8% in assay [9]; 109% in assay [10]; 89.9% in [11]; 109% in [12]. Moreover, the growth in [13] was 87.5%; in assay [14] it was 93.6%; in assay [15], 90.7%; in assay [16] it was 67.8%; in assay [17], 88.4%; in assay [18], 93.7%. Moreover, the growth in assay [19] is 75.9%.
For `Cc1ccsc1C(NC(=O)c1ccccc1)c1cc(Cl)c2cccnc2c1O` (stereo not given), the growth in [1] is 28.1%; in assay [2], 32%; in assay [4] it was 7.44% (active); in [5], 35%; in [6], 9.39% (active); in assay [7], 14.3%. In addition, the growth in [8] is 18.2%; in assay [9] it was 11.7%; in [10] it was 41.2%; in [11], 10.4%; in assay [12], 47.4%; in [13], 37.8%. For the same compound, the growth in [15] was 31.6%; in assay [16], 1.35% (active); in [17] it was 18.7%; in assay [19] it was 12.3%.
In the case of `COc1cc2c(Nc3ccc(Br)cc3F)ncnc2cc1OCC1CCN(C)CC1`, the growth is 52.5% in assay [1]; 6.72% (active) in assay [2]; 19.5% in [3]; 39.9% in assay [4]; -31.3% (active) in assay [6]; 22.9% in [7]. Also, the growth in assay [8] was 15.3%; in [9], -13.9% (active); in [10], 33%; in assay [11], 3.22% (active); in assay [12], -52.3% (active); in assay [13] it was 9.67% (active). Also, the growth in assay [14] was -38.2% (active); in assay [15], 30.5%; in assay [16], 45.8%; in assay [17], -58.4% (active); in assay [18] it was -85.9% (active).
`COc1cc(Nc2ncc3c(n2)-c2ccc(Cl)cc2C(c2c(F)cccc2OC)=NC3)ccc1C(=O)O`: the growth in assay [1] is 77.6%; in assay [2], 90.4%; in assay [3] it was 50.2%; in assay [4], 30.7%; in assay [5], 115%; in assay [6] it was 53.5%. Also, the growth was 54.2% in assay [7]; 89.1% in [8]; 8.87% (active) in [9]; 78.4% in assay [10]; 44.9% in assay [11]; 72.4% in assay [12]. Moreover, the growth in assay [13] is 69.6%; in [14] it was 95%; in assay [15], 73%; in assay [16], 64.6%; in [17], 56.6%; in assay [18], 80.8%. Moreover, the growth in assay [19] is 62.8%.
Turning to `CO[C@H]1C[C@@H]2CC[C@@H](C)[C@@](O)(O2)C(=O)C(=O)N2CCCC[C@H]2C(=O)O[C@H]([C@H](C)C[C@@H]2CC[C@@H](O)[C@H](OC)C2)CC(=O)[C@H](C)/C=C(\C)[C@@H](O)[C@@H](OC)C(=O)[C@H](C)C[C@H](C)\C=C/C=C/C=C/1C`, the growth is 51.3% in assay [1]; 43.7% in [2]; 43.8% in assay [3]; 31.9% in [4]; 41.1% in assay [5]; 39.4% in assay [6]. The growth in assay [7] was 35.1%; in [8], 42.1%; in assay [9] it was 44.3%; in [10], 42.1%; in assay [11], 24.4%; in assay [12], 35.1%. Further, the growth was 49.6% in assay [13]; -4.23% (active) in assay [14]; 39.3% in assay [15]; 22.4% in assay [16]; 27.4% in assay [17]; 53% in assay [18]. For the same compound, the growth in [19] was 50.3%.
Consider `Nc1cc2c(cc1Br)-c1c(C(=O)O)cccc1C2O` (stereo not given), for which the growth in assay [1] was 87.2%; in assay [2], 107%; in [3] it was 95.9%; in assay [4], 99.4%; in assay [5], 125%; in assay [6], 96.5%. Besides, the growth is 91.7% in assay [7]; 98.8% in assay [8]; 96.3% in [9]; 110% in [10]; 98.2% in [12]; 98.3% in [13]. In addition, the growth in assay [15] is 115%; in [16] it was 118%; in [17] it was 98.6%; in assay [19], 98.9%.
For the compound `CC(C)(C)CC(C)(C)Nc1c(-c2c(O)c3ccccc3oc2=O)nc2c(Cl)cc(C(F)(F)F)cn12`, the growth in assay [1] was 103%; in assay [2] it was 94%; in assay [3], 92.5%; in assay [4], 107%; in assay [5], 87.7%; in assay [6] it was 81.4%. Also, the growth was 85.5% in [7]; 97% in assay [8]; 112% in assay [9]; 114% in assay [10]; 94% in [11]; 100% in assay [13]. Also, the growth in [14] is 110%; in assay [15], 107%; in assay [16], 95.9%; in assay [17], 99.1%; in [19] it was 92.2%.
